Screening results deposited in PubChem by National Center for Advancing Translational Sciences (NCATS).
G9a block – G9a (human) methyltransferase inhibition; Potency, µM (doses to about 102 µM), without a hit: at the highest dose activity, negative = inhibition, usual class: inhibitors; Q96KQ7; G9a H3K9 monomethylation, AlphaScreen, 2 h; AID 504332; 350,000 compounds, 8.8% hits; further: on the % scale 0 is the no-effect control and ±100 the full control effect; nearly all actives have a fitted effect of over 75% in size
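Compounds were preincubated with 20 nM G9a for 15 min, after which biotinylated H3K9 peptide (500 nM) and SAM (20 uM) started a 2 h room-temperature reaction. Monomethylated product was quantified by antibody-based AlphaScreen chemiluminescence.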
GLS inh – glutaminase GLS (human) inhibition. O94925. GLS enzymatic activity, qHTS titration. Potency, µM (titrated, usually from 45.5 µM), without a hit: at the highest dose activity change, negative = inhibition, most hits filed as inhibitors. 410,000 compounds, 0.21% hits. AID 624170; further: on the % scale 0 is the no-effect control and ±100 the full control effect
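hKGA; 45 mM KH2PO4 pH 8.2 + 0.02% Tween-20; cpd via pin tool; 1 mM Gln soln; GluOx/HRP/Amplex Red; RT 30 min; fluor. t0 & final.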
L3MBTL1 block – inhibitors of human L3MBTL1; Q9Y468; 230,000 compounds, 0.66% hits; Potency, µM (top dose mostly 57.1 µM), for inactives: at the highest dose activity, negative = inhibition, hits mostly inhibitors; AID 485360; AlphaScreen L3MBTL1–H3K9me1 peptide binding; further: on the % scale 0 is the no-effect control and ±100 the full control effect; nearly all actives have a fitted effect of over 60% in size
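AlphaScreen proximity signal between nickel-chelate acceptor and streptavidin donor beads (final 10 ug/mL) reports binding of 50 nM L3MBTL1 to 75 nM biotin-H3 K9me1 peptide; complex incubated with compounds 30 min at room temperature; cefsulodin titration as control.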
HP1b binding inh – inhibitors of HP1-beta chromodomain binding to methylated histone tails; P83916; AlphaScreen HP1-beta / biotin-H3K9me3 peptide binding; Potency, µM (doses to about 114 µM), without a hit: top-dose activity change, negative = inhibition, actives largely listed as inhibitors; 390,000 compounds, 0.56% hits; further: nearly all actives have a fitted effect of over 70% in size
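AlphaScreen: HP1-beta (50 nM) preformed 30 min with biotin-H3(1-18)K9me3 peptide (50 nM) in PBS pH 7.4, 0.01% Tween-20. Compound added for 30 min at RT, then streptavidin donor/nickel chelate acceptor beads (10 ug/mL) for 30 min.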
JMJD2A Tudor inh – inhibitors of human JMJD2A Tudor domain; O75164; AlphaScreen JMJD2A-Tudor / H3K4me3 peptide binding; Potency, µM (series often up to 114 µM), without a hit: at the top dose activity change, negative = inhibition, most hits filed as inhibitors; 390,000 compounds, 4.4% hits; further: on the % scale 0 is the no-effect control and ±100 the full control effect; nearly all actives have a fitted effect of over 50% in size
Target sequence (O75164 whole entry, looked up, the tested form may be a part): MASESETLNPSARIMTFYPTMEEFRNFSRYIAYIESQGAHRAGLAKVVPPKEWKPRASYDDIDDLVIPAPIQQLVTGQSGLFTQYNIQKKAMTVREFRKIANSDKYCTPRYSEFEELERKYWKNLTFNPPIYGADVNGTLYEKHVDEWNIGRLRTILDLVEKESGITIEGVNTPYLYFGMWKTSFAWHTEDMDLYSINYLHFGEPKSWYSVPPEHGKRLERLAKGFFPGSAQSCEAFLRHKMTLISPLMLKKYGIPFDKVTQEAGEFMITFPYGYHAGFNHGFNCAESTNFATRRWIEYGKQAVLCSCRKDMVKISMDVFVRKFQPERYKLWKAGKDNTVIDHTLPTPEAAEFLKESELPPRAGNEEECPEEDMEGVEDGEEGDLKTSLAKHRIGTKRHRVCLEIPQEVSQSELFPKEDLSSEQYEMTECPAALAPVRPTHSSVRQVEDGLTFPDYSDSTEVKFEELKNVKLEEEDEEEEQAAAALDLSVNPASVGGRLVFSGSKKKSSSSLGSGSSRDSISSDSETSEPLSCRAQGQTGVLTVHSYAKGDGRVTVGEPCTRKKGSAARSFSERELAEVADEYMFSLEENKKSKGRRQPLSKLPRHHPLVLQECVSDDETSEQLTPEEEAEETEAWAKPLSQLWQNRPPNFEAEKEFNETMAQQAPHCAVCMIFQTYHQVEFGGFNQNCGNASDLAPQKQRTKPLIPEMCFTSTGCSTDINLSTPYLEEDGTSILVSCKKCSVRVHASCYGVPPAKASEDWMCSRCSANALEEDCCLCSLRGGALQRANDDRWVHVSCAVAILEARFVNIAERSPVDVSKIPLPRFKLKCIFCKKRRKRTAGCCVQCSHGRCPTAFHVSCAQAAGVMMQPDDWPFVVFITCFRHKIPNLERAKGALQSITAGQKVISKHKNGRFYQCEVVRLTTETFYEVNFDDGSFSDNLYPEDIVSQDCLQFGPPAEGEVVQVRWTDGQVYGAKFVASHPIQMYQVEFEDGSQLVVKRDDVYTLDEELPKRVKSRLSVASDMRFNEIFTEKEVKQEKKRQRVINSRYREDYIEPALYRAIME
BAZ2B block – inhibitors of human BAZ2B bromodomain; Q9UIF8; AlphaScreen BAZ2B-H3K14Ac peptide displacement; Potency, µM (doses to about 114 µM), for inactives: top-dose activity change, negative = inhibition, usual class: inhibitors; 360,000 compounds, 4.4% hits; AID 504333; further: on the % scale 0 is the no-effect control and ±100 the full control effect; nearly all actives have a fitted effect of over 60% in size
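Complex of BAZ2B and biotin-H3K14Ac (50 nM apiece) forms over 30 min at RT, then faces library compounds up to 110 uM for another 30 min; AlphaScreen beads added, 20 min dark incubation, luminescence read.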
Starred values were filed as active, the others as inactive; u = inconclusive; x = no result given; [ ] = dose if it differs, or a comment. In the library only some 10% were active in any assay of this set; here they are far more common. The call rests on the fitted dose curve; in most records, active means well fitted curve in the direction sought with a large enough effect; inconclusive means small, poorly fitted or top-dose-only effect, or another doubt; inactive means no such curve, though single readings can be large; an effect the other way counts as inactive or inconclusive. Potency means the concentration at half of the fitted maximal effect.

SMILES | G9a block | GLS inh | L3MBTL1 block | HP1b binding inh | JMJD2A Tudor inh | BAZ2B block
NC(N)=NS(=O)(=O)c1ccc(NC(=S)NC(=O)c2ccc3c(c2)OCO3)cc1 | 45µM* | -1% | x | 14% | -3% | -27%
Cc1nn(Cc2ccc(Cl)c(Cl)c2)c(C)c1NC(=O)c1cc(-c2ccco2)on1 | 16µM* | 3% | -21% | 31% | -15% | -24%
CC(=O)NC(Cc1c[nH]c2ccccc12)C(=O)NCc1ccco1 (stereo not given) | 9% | -18% | x | 23% | -17% | 2%
CCOc1ccccc1-n1nnnc1SCC(=O)N1CCCC1=O | x | 0% | 0% | 48% | -2% | x
CCOc1ccc(-c2cn3c(n2)sc2cc(C(=O)NC(C)C45CC6CC(CC(C6)C4)C5)ccc23)cc1 (stereo not given) | 34%[59 µM] | 2% | x | 68% | 1% | 0%
O=[N+]([O-])c1cc(S(=O)(=O)C(F)(F)F)ccc1Sc1nc2ccccc2s1 | -6%[0.501 µM] | 3% | -4% | u | 35µM* | 7.9µM*
COc1ccc(C(=O)Nc2ccc(NC(=O)Cc3ccccc3)cn2)cc1 | 11µM* | u | x | 32% | -10% | 14%
COc1cc(-c2n[nH]c(=S)n2/N=C/c2cccn2C)cc(OC)c1OC | u | u | x | u | 1.3µM* | u
O=C(CCC1CCCC1)NCCCN1CCOCC1 | -11%[12.7 µM] | 4% | 5% | 24% | 1% | -2%
CC[N+]1(C)CCC(O)(c2ccc(OC)cc2)C(C(=O)c2ccc(OC)cc2)C1 (stereo not given) | x | -10% | x | -5% | 89µM* | x
OC1CCN(Cc2cccc(Oc3ccccc3)c2)CC1 | -1%[59 µM] | 2% | 6% | 17% | -9% | 1%
O=C(NCCc1ccc(Cl)cc1)C1CCN(S(=O)(=O)c2ccc(-n3cnnn3)cc2)CC1 | -5% | -6% | 4% | -11% | 79µM* | -3%
COc1ccc2c(c1OC)C(=O)N1c3ccccc3C(=O)N(Cc3ccco3)C21 (stereo not given) | x | x | x | 39% | -28% | x
O=C(CSc1n[nH]c(-c2ccccc2)n1)Nc1ccccc1O | 50µM* | 22% | x | 7% | -19% | -20%
O=C(CSc1nc2ccc(Cl)cc2[nH]1)NCCc1ccccc1 | 79µM* | 15% | -3% | 16% | -3% | 1%
CCOC1(OCC)N=C(N)C2(C#N)C(c3ccc(NC(C)=O)cc3)C12C#N (stereo not given) | 50µM* | 3% | -7% | 12% | u | 79µM*
CN(CC(=O)Nc1ccc(F)cc1F)S(=O)(=O)c1cccc2nsnc12 | 2%[59 µM] | -3% | x | 16% | -13% | x
Nc1nnc(SCC(=O)Nc2cccc(S(N)(=O)=O)c2)s1 | -37% | -3% | -12% | 44% | -9% | 1%
O=C(CN1CCCCCCC1)N/N=C/c1ccc(F)c(F)c1 | u | 12% | 8% | -37% | 3.2µM* | -37%
C[C@H](Oc1ccccc1)C(=O)N[C@@H]1C(=O)N2[C@@H]1SC(C)(C)[C@@H]2C(=O)O | 24%[21.5 µM] | -3%[20 µM] | x | x | x | x
CCc1ccc(NC(=O)COCc2cc(-c3ccc(F)cc3)on2)cc1 | -42%[59 µM] | -1% | x | 7% | -12% | -16%
Cc1ccc2cc(CN(CC3CCCO3)C(=S)NCc3ccco3)c(=O)[nH]c2c1C (stereo not given) | 45µM* | 6% | -7% | u | u | u
CCn1cc2nc(SCc3cccc(C(F)(F)F)c3)n(Cc3ccc(OC)cc3)c(=O)c2n1 | -3%[59 µM] | -12% | x | 12% | -21% | -6%
S=c1[nH]nc(-c2cccnc2)n1C1CCCCC1 | 20µM* | 3% | 9% | 26% | 5µM* | 4%
COc1ccc(-c2nnc3n2N=C(c2c(OC)cccc2OC)CS3)cc1 | x | x | x | x | -9% | x
SMILES | G9a block | GLS inh | L3MBTL1 block | HP1b binding inh | JMJD2A Tudor inh | BAZ2B block
Fc1ccccc1/C=N/n1c(C2CCCCC2)n[nH]c1=S | 25µM* | -21% | x | -13% | 40µM* | 2%
CCOC(=O)C1=C(N)n2c(s/c(=C\c3ccco3)c2=O)=C(C(=O)OCC)C1c1ccco1 (stereo not given) | u | 4% | -3% | -18% | u | 7.9µM*
CC(C)CN(C[C@@H](O)[C@H](Cc1ccccc1)NC(=O)O[C@H]1CO[C@H]2OCC[C@H]21)S(=O)(=O)c1ccc(N)cc1 | 8%[12.7 µM] | -3% | x | x | x | x
O=C(Nc1ccc(Br)cc1)c1cccnc1N1CCCCC1 | u | -2% | x | 69% | 32% | 6%
O=C(CSc1nccn1-c1ccccc1)N1CCc2ccccc21 | u | -2% | x | -12% | -19% | u
COc1ccc(CN2CCC(C(N)=O)CC2)cc1OCc1ccccc1 | x | 0% | 10% | u | 32µM* | u
Cc1cccc(C)c1-n1c(C)cc(/C=N\NC(=O)CC(=O)NC2CCCCC2)c1C | -4%[59 µM] | 3% | -13% | u | u | 50µM*
CCCCn1c(N)c(N(CCOC)C(=O)c2cc3c(s2)CCC(C)C3)c(=O)[nH]c1=O (stereo not given) | 35µM* | 5% | -11% | 28% | -6% | 9%
O=C(CCc1ccccc1)NCc1nc2cccnc2n1Cc1ccc(F)cc1 | 8%[59 µM] | -10% | x | 13%[57 µM] | -13% | -2%
Cc1cccc(N2C(=O)CC(N3CCOCC3)C2=O)c1 (stereo not given) | -18%[59 µM] | -1% | x | 51% | -2% | 1%
Cc1ccc(C(=O)OCC(=O)Nc2sc3c(c2C#N)CCCC3)cc1NC(=O)c1ccco1 | 22µM* | 16% | x | -2% | -28% | -30%
COc1cc(C=C(c2nc3ccccc3s2)c2nc3ccccc3s2)cc(OC)c1O | 6.3µM* | -1% | -27% | u | 56µM* | 22µM*
CCc1nc(Nc2ccc(F)cc2)c2oc3ccccc3c2n1 | 45µM* | 0% | x | 43% | 1% | 0%
Cc1ccc(CN2CCN(/N=C/c3cccn3C)CC2)c(C)c1 | 25µM* | 14% | -17% | u | 40µM* | 50µM*
C[C@]12CCC(=O)C=C1CC[C@@H]1[C@H]2[C@@H](O)C[C@@]2(C)[C@H]1CC[C@]2(O)C(=O)CO | 20%[59 µM] | -11% | x | x | x | x
COc1ccccc1CNC(=O)CSC1=Nc2ccccc2N=C(c2ccc(F)cc2)C1 | 6%[59 µM] | 10% | x | 11%[57 µM] | -12% | -6%
NC(=O)c1ccc(NC(=O)CS(=O)(=O)c2cn(CC(=O)N3CCCC3)c3ccccc23)cc1 | 25µM* | -5% | x | 60% | -2% | -19%
O=C(c1cccc(F)c1)N1CCC2(CC1)CN(c1ccccc1)C2 | 5%[12.7 µM] | x | x | x | x | x
CCc1ccc(-c2cn3c(n2)sc2cc(C(=O)NCCC4=CCCCC4)ccc23)cc1 | u | -3% | x | 32% | -12% | -12%
COc1ccccc1C1C=C(c2ccc(Cl)cc2)Nc2nc(N3C(=O)CCC3=O)nn21 (stereo not given) | u | 1% | 0% | 17% | 45µM* | x
COc1ccc(-c2c3c(=O)n(C)c(=O)n(C)c3cn2C2CCCCC2)cc1 | u | 27% | x | u | u | 50µM*
